Among the test systems are T-47D breast; MCF7 breast; HCT-116 colon; HCC-2998 colon; KM12 colon; MDA-MB-435 melanoma; SW-620 colon; BT-549 breast.
Common to all, as to experiment: NCI-60 one-dose screen, 48 h (100 = growth as untreated, 0 = no growth, -100 = all killed)
Holding throughout (conditions): 10 µM

We go through 19 compounds from PubChem BioAssay (NCI).

About 83,000 compounds went through this panel and 20% of them were active in at least one assay; those are over-represented in the sample as a whole.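 Single-concentration screen, 48 h exposure, 96-well plates. Endpoint: percent growth. Below 10 = active.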 Unmarked numbers belong to inactive results. Active and inactive are the calls of the source.

For `O[C@@H]1CO[C@H]2[C@@H]1OC[C@@H]2O`, the growth in the test on T-47D breast was 121%; in the test on MCF7 breast it was 99.6%; in the test on HCT-116 colon it was 104%; with HCC-2998 colon, 101%; in the test on KM12 colon, 105%.

Consider `Cc1ccc(C(SCC(N)C(=O)O)(c2ccc(C)cc2)c2ccc(C)cc2)cc1` (stereo not given), for which the growth is 27.2% in the test on T-47D breast; -59.8% (active) in the test on MDA-MB-435 melanoma; 20.5% with SW-620 colon; -25.5% (active) in the test on HCT-116 colon; 1.38% (active) in the test on HCC-2998 colon; 0.314% (active) in the test with KM12 colon.

As to `CC(C)(C)OC(=O)CN1CCc2c(sc3ncnc(N/N=C/c4ccccc4Br)c23)C1`, the growth in the test with BT-549 breast was 82.9%; in the test on MDA-MB-435 melanoma, 80.5%; in the test on SW-620 colon it was 60.6%; in the test on MCF7 breast, 3.49% (active); with HCT-116 colon it was 48.7%; in the test with HCC-2998 colon, 76.3%. In the test on KM12 colon, the growth is 80%.

On to `IC(I)I`, for which the growth in the test with SW-620 colon was 102%; in the test with MCF7 breast, 100%; in the test with HCT-116 colon it was 106%; with HCC-2998 colon, 98%; in the test with KM12 colon it was 104%.

For the compound `C=C/C(C)=C/C[C@]1(C)[C@H](C)[C@@H](OC(=O)CCC)[C@H](O)[C@@]23C(=C[C@H](OC)C[C@@H]12)[C@@H](OC(=O)CCC)O[C@H]3OC(C)=O`, the growth in the test with BT-549 breast is -48.3% (active); in the test on MDA-MB-435 melanoma, -70.3% (active); in the test on SW-620 colon it was -61.1% (active); with HCT-116 colon it was -70.3% (active); with HCC-2998 colon it was -80.7% (active); in the test with KM12 colon, 8.41% (active).

Take `COc1ccc(-c2nnc(SCC(=O)Nc3ccc(C(=O)/C=C/c4ccccc4)cc3)n2-c2ccccc2)cc1OC`: the growth is 92.8% in the test on BT-549 breast; 86.1% in the test with MDA-MB-435 melanoma; 66.4% with SW-620 colon; 36.4% in the test on MCF7 breast; 17% with HCT-116 colon; 110% in the test with HCC-2998 colon. The growth in the test with KM12 colon was 91.7%.

Regarding `C=CCN(CC=C)C(=O)[C@H](CC)[C@@H]1CC[C@@H](C)[C@@H]([C@H](C)[C@@H](O)[C@@H](C)C(=O)[C@H](CC)C2O[C@]3(C=CC(=O)[C@]4(CC[C@@](C)([C@H]5CC[C@](O)(CC)[C@H](C)O5)O4)O3)[C@H](C)C[C@@H]2C)O1` (stereo not given in full), the growth in the test with BT-549 breast was 54.8%; in the test on MDA-MB-435 melanoma, 40.7%; with SW-620 colon, 24.8%; in the test on MCF7 breast, 8.84% (active); in the test with HCT-116 colon, 13.9%; in the test with HCC-2998 colon it was 26.5%. In addition, the growth in the test with KM12 colon was 48.8%.

Consider `COc1ccc(/C=c2\sc3n(c2=O)C(c2cc(OC)c(OC)c(OC)c2)C=C(c2ccc(OC)c(OC)c2)N=3)cc1OC` (stereo not given), for which the growth in the test on BT-549 breast is 88.5%; in the test with MDA-MB-435 melanoma it was 86.1%; with MCF7 breast, 86.2%; in the test with HCT-116 colon, 89.4%; in the test on HCC-2998 colon it was 106%; in the test with KM12 colon, 95.8%.

Regarding `CCn1c2ccc(O)cc2c2c(C)c3c[n+](C)ccc3c(C)c21`, the growth in the test with BT-549 breast is -13% (active); in the test on MDA-MB-435 melanoma, 64.9%; in the test with SW-620 colon, 41.3%; in the test with MCF7 breast, 16.7%; with HCT-116 colon it was 33.9%; with HCC-2998 colon, 35.1%. Also, the growth with KM12 colon is 21.5%.

`Clc1ccc2c(c1)C(N1CCNCC1)=Nc1ccccc1O2`: the growth in the test on BT-549 breast is 72.9%; in the test on MDA-MB-435 melanoma it was 28.9%; in the test with SW-620 colon, 67%; in the test on MCF7 breast it was 28.9%; in the test on HCT-116 colon, 36.2%; with HCC-2998 colon, -25.4% (active). Further, the growth with KM12 colon is 51.9%.

As for `CCOC(=O)/C(=C(\C)N)C1CC(=O)NC1=O` (stereo not given), the growth is 87.3% in the test on BT-549 breast; 100% in the test with MDA-MB-435 melanoma; 91% with MCF7 breast; 107% in the test with HCT-116 colon; 103% in the test with HCC-2998 colon; 121% in the test with KM12 colon.

With `CCn1c(SCc2ccc(C)cc2)nnc1-c1nn(-c2ccc(Cl)cc2Cl)c(-c2ccc(Cl)cc2)c1C`, the growth with BT-549 breast was -7.34% (active); in the test on MDA-MB-435 melanoma it was 19.7%; in the test with SW-620 colon, 20.4%; with MCF7 breast it was 4.46% (active); with HCT-116 colon it was 1.74% (active); in the test on HCC-2998 colon, 23.4%. For the same compound, the growth with KM12 colon is 15.8%.

With `COC(=O)c1cc2oc(/C=C3/SC(=S)N(N)C3=O)cc2n1Cc1ccccc1`, the growth is 36.5% in the test with BT-549 breast; 19.2% with MDA-MB-435 melanoma; -43.3% (active) in the test on SW-620 colon; 21% in the test on MCF7 breast; 80.2% in the test on HCC-2998 colon; 58.9% with KM12 colon.

Regarding `S=C(NCc1ccccc1)NCc1ccccc1`, the growth with BT-549 breast was 95.4%; with MDA-MB-435 melanoma it was 101%; with SW-620 colon, 100%; in the test on HCT-116 colon it was 97.3%; in the test with HCC-2998 colon, 111%; with KM12 colon, 102%.

`COc1ccc2nc3cc(Cl)ccc3c(NCCCNCCO)c2c1`: the growth with BT-549 breast was 5.74% (active); in the test with MDA-MB-435 melanoma, -69.1% (active); in the test with SW-620 colon it was -2.84% (active); in the test with MCF7 breast, -18.6% (active); with HCT-116 colon, -50.4% (active); in the test with HCC-2998 colon, -43.6% (active). Moreover, the growth in the test with KM12 colon was 3.19% (active).

Take `CCCC1(CN2c3ccccc3Sc3ccc(Cl)cc32)CCN(CC)C1` (stereo not given): the growth in the test with MDA-MB-435 melanoma is -94.7% (active); in the test with SW-620 colon, -94.7% (active); with MCF7 breast, -93.7% (active); with HCT-116 colon it was -100% (active); in the test on HCC-2998 colon, -49.5% (active); in the test on KM12 colon, -44.5% (active).

With `OC[C@H]1OC([S-])[C@H](O)[C@@H](O)[C@@H]1O.[Au+]` (stereo not given in full), the growth is 87.1% in the test on BT-549 breast; 83.3% in the test on MDA-MB-435 melanoma; 101% in the test with SW-620 colon; 72.8% with MCF7 breast; 99% in the test with HCT-116 colon; 112% with HCC-2998 colon. In addition, in the test on KM12 colon, the growth was 114%.

Take `COc1ccc(-c2nn(-c3cccc(Cl)c3)cc2-c2cc(-c3ccccc3)nc(N)n2)cc1`: the growth in the test on BT-549 breast is 73%; in the test on MDA-MB-435 melanoma it was 57%; in the test with SW-620 colon it was 45.3%; in the test on HCT-116 colon it was 5.52% (active); in the test with HCC-2998 colon, 21.9%; in the test on KM12 colon it was 31.8%.

For the compound `COc1cc2cc(Oc3ccc(NC(=O)Nc4cccc(C(F)(F)F)c4)cc3)c(C)nc2cc1OC`, the growth in the test with MDA-MB-435 melanoma was 7.23% (active); with SW-620 colon, 17.5%; with MCF7 breast it was 6.81% (active); with HCT-116 colon, 6.71% (active); in the test with HCC-2998 colon it was 25.4%; in the test with KM12 colon it was -10.2% (active).
